Our source for the growth values is PubChem BioAssay (NCI).

Molecules are shown by their SMILES. Where “and” joins values, the source holds several entries; their conditions need not be identical. Equal values may be shown once. This is part of a sample that, as a whole, favours compounds with a hit. Of some 83,000 tested, about 20% had one in any assay.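 Testing used 96-well plates and a 48-hour single-concentration exposure. Example: -40 means 40% of the starting cells died.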 Calls of active or inactive are those of the source. How the source made its calls: active means growth percent below 10; inactive means the rest.

Holding throughout (assay): NCI-60 one-dose screen, 48 h (100 = growth as untreated, 0 = no growth, -100 = all killed)
Details in all cases: 10 µM unless noted

Experiment [1] relates to NCI-H23 lung.
Experiment [2] has as its system NCI-H226 lung.
Experiment [3] concerns NCI-H322M lung.
Experiment [4] concerns HOP-62 NSCLC.
Experiment [5] has as its system NCI-H460 lung.
Experiment [6] has as its system HOP-92 NSCLC.
Experiment [7] concerns NCI-H522 lung.
In experiment [8] the test system is A549/ATCC NSCLC.
In experiment [9] the test system is 786-0 renal.
Experiment [10] concerns COLO 205 colon.

For the compound `CC(C)(C)c1cc(C(C)(C)c2ccccc2)cc(Cc2cc(C(C)(C)c3ccccc3)cc(C(C)(C)C)c2O)c1O`, the growth in experiment [1] was 108% (inactive); in [2], 90.9% (inactive); in experiment [3] it was 97.1% (inactive); in experiment [4], 108% (inactive); in [5], 105% (inactive); in [6] it was 55.1% (inactive). The growth in [7] was 79.2% (inactive); in [8], 101% (inactive); in [9] it was 103% (inactive); in experiment [10], 123% (inactive).
Regarding `Cc1c(CC(=O)OCCO)cc(-c2ccc(Cl)cc2)n1-c1ccccc1`, the growth is 82.3% (inactive) in experiment [1]; 93.9% (inactive) in experiment [2]; 106% (inactive) in [3]; 95% (inactive) in experiment [4]; 104% (inactive) in experiment [5]; 97.4% (inactive) in experiment [6]. For the same compound, the growth in experiment [7] is 82.6% (inactive); in experiment [8] it was 94% (inactive); in experiment [9], 102% (inactive); in experiment [10], 109% (inactive).
With `COc1ccc(/C=C2\COc3ccc(O)c(O)c3C2=O)c(OC)c1OC`, the growth in experiment [1] was 38.6% (inactive); in [2], 63.9% (inactive); in experiment [3] it was 56.2% (inactive); in [4] it was 17.7% (inactive); in [5], 24.9% (inactive); in experiment [6], 38.9% (inactive). In addition, the growth was -45.2% (active) in experiment [7], 43.1% (inactive) in experiment [8], 28% (inactive) in experiment [9] and 72.3% (inactive) in [10].
With `COc1ccc2c(c1)oc1c(C)c3c(c(C)c12)C(=O)N(Nc1ccccc1)C3=O`, the growth was 98.5% (inactive) in experiment [1]; 106% (inactive) in experiment [2]; 95.5% (inactive) in experiment [3]; 88.9% (inactive) in experiment [4]; 98.9% (inactive) in [5]; 100% (inactive) in experiment [6]. Moreover, the growth in experiment [7] was 95.7% (inactive); in experiment [8], 112% (inactive); in experiment [9], 92.8% (inactive); in experiment [10], 94% (inactive).
As for `CCOC(=O)c1c(-c2ccc(C)cc2)c(C#N)c(=O)n(-c2cccc(C(F)(F)F)c2)c1N`, the growth is 98.6% (inactive) in experiment [1]; 100% (inactive) in [2]; 103% (inactive) in experiment [3]; 99.8% (inactive) in experiment [4]; 104% (inactive) in [5]; 90.9% (inactive) in experiment [6]. Besides, the growth in experiment [7] was 94.6% (inactive); in [8] it was 101% (inactive); in experiment [9], 102% (inactive); in [10] it was 106% (inactive).
Consider `COc1cc(/C=C/C(=O)c2ccc(NC(=O)CSc3nnc(-c4cc(-c5ccccc5)nc5ccccc45)n3-c3ccccc3)cc2)cc(OC)c1OC`, for which the growth was 86.8% (inactive) in experiment [1]; 85.4% (inactive) in experiment [2]; 91.7% (inactive) in experiment [3]; 93.7% (inactive) in [4]; 90.4% (inactive) in experiment [5]; 88.6% (inactive) in [6]. Moreover, the growth in [7] was 70.7% (inactive); in experiment [8], 85.8% (inactive); in [9], 94.7% (inactive); in experiment [10], 86.4% (inactive).
As for `CC(Sc1ccccc1)C(=O)O` (stereo not given), the growth in [1] was 96% (inactive); in [2], 99.3% (inactive); in experiment [3] it was 109% (inactive); in experiment [4], 83.4% (inactive); in experiment [5] it was 111% (inactive); in experiment [6] it was 97% (inactive). Moreover, the growth was 102% (inactive) in [7], 99.3% (inactive) in [8], 118% (inactive) in experiment [9] and 143% (inactive) in [10].
Regarding `CC1(C)C(N)=Nc2cc(OCCCN3Cc4ccc(OCCc5cn(CC(=O)N6CCC(CCN7CCCC7)CC6)nn5)cc4C3)c(OCC3CC3)cc21`, the growth was 98.2% (inactive) in experiment [1]; 108% (inactive) in [2]; 102% (inactive) in [3]; 95.4% (inactive) in [4]; 105% (inactive) in experiment [5]; 81.3% (inactive) in [6]. The growth in experiment [7] was 101% (inactive); in experiment [8] it was 100% (inactive); in [9] it was 99.6% (inactive); in experiment [10] it was 108% (inactive).
As to `CCCCCCCCCCCCCCCC[N+](C)(C)CCN(Cc1ccc(OC)cc1)c1ncccn1`, the growth in experiment [1] was 41.5% (inactive); in [2], 48.3% (inactive) and 60.2% (inactive); in [3] it was -81.8% (active) and 74.2% (inactive); in experiment [4], -100% (active) and 65.2% (inactive); in experiment [5] it was -84.1% (active) and 67.4% (inactive); in [6] it was -66.1% (active) and 15.6% (inactive). Moreover, the growth in [7] is -91.2% (active) and 23.4% (inactive); in experiment [8] it was -86.1% (active) and 54.4% (inactive); in experiment [9], -33.7% (active) and 61.9% (inactive); in [10] it was -100% (active) and 33.1% (inactive).
As for `O=C(Cn1cc(CN2CCN(c3ccnc4cc(Cl)ccc34)CC2)nn1)Nc1cccc([N+](=O)[O-])c1`, the growth in [1] is 99.1% (inactive); in experiment [2], 86.3% (inactive); in experiment [3] it was 91.9% (inactive); in experiment [4] it was 71.9% (inactive); in [5] it was 98% (inactive); in experiment [6], 71.4% (inactive). Also, the growth in experiment [7] is 71.7% (inactive); in [8], 84.8% (inactive); in experiment [9] it was 88% (inactive); in experiment [10], 101% (inactive).
Take `COc1cc(OC)cc(-c2ccc(-c3ccc(C(=N)N)cn3)s2)c1`: the growth in [1] is 94.6% (inactive); in experiment [2], 70% (inactive); in experiment [3], 89.2% (inactive); in [4] it was 86% (inactive); in [5], 4.75% (active); in experiment [6] it was 86.6% (inactive). Besides, the growth was 78.7% (inactive) in experiment [7], 63.2% (inactive) in experiment [8], 74.3% (inactive) in [9] and 49.4% (inactive) in experiment [10].
Take `CC1=C2[C@@H](CC1)[C@]1(C)O[C@@](C(C)C)(C[C@H]1OC(=O)CO)[C@H]2OC(=O)C1CC1c1ccccc1` (stereo not given in full): the growth in [1] is 92.8% (inactive); in experiment [2] it was 78.2% (inactive); in [3], 84.7% (inactive); in [4] it was 82.4% (inactive); in [5], 85.6% (inactive); in [6], 87.3% (inactive). The growth in experiment [7] is 73.9% (inactive); in experiment [8], 73.9% (inactive); in [9], 91.2% (inactive); in [10], 107% (inactive).
